Experimental findings from PubChem BioAssay AID1851 (National Center for Advancing Translational Sciences (NCATS), 2009) are described below.

About 5,700 (36%) of roughly 16,000 compounds were called active. Roughly 24% stayed inconclusive and do not appear here. The call rests on the fitted dose curve; in most records, active means well fitted curve in the direction sought with a large enough effect; inconclusive means small, poorly fitted or top-dose-only effect, or effect the other way; inactive means no such curve, though single readings can be large or run the other way. This is one part of the list.

Broadly, the AC50 is the concentration giving half of the maximal activity seen.
On the % scale 0 is the no-effect control and ±100 the full control effect.

This assay deals with Cytochrome P450 1A2 (Homo sapiens) (UniProt P05177). The assay can be described thus: Cytochrome panel assay with activity outcomes. The following applies: recombinant CYP, pro-luciferin dealkylation, luminescence, p450-cyp1a2; series mostly up to 57.1 µM; activity, negative = inhibition: at the top concentration.
Sequence of Cytochrome P450 1A2 (Homo sapiens) (P05177 whole entry, looked up): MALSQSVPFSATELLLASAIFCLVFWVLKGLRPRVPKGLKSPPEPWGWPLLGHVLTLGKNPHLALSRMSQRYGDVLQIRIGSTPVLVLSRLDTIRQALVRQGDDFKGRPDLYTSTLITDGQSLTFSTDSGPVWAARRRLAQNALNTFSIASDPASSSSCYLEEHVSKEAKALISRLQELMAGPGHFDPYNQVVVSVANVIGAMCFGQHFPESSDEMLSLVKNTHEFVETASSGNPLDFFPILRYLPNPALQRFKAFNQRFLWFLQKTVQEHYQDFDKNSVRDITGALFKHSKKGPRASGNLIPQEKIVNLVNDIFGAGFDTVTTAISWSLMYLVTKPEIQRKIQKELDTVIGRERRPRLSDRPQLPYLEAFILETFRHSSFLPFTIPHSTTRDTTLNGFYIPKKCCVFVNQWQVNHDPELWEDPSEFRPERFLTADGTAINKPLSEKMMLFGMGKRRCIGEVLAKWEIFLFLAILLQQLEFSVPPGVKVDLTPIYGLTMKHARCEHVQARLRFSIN
For the compound `COc1ccccc1CNc1cc(-c2ccccc2C)ncn1`, the AC50 was 5.01 µM (active).
The same measure, in the same setting: the result for `CCN(CC)C(=O)C(=O)N/N=C/c1cccc(Br)c1` reads 10 µM (active).
In the case of `N#CCCn1c(=O)c(-c2ccccc2)nc2cnc(Oc3cccc(Cl)c3)nc21`, the AC50 was 2.51 µM (active).
For `Cn1c(=O)cc(SCC(=O)NCCCN2CCOCC2)c2ccc(Cl)cc21`, the “activity, negative = inhibition” value was -14.7% (inactive).
As to `COCCCNC(=O)C1CC(=O)N(CCc2ccc(OC)c(OC)c2)C1` (stereo not drawn), the “activity, negative = inhibition” value is -18.6% (inactive).
As for `CC(=O)/C=C/c1ccc2ccccc2n1`, the AC50 is 2.51 µM (active).
Turning to `O=C(O)c1ccccc1C(=O)Nc1ccc(S(=O)(=O)Nc2nccs2)cc1`, the “activity, negative = inhibition” value is -0.159% [at 25.6 µM] (inactive).
Regarding `Cc1ccc(-n2c3c(c(=O)[nH]c2=O)C(NS(=O)(=O)c2ccc(C)cc2)(C(F)(F)F)C(=O)N3)cc1` (stereo not drawn), the “activity, negative = inhibition” value is -2.02% (inactive).
Turning to `COc1cc(/C=N/Nc2snc(SC)c2C#N)cc(OC)c1OC`, the AC50 was 4.47 µM (active).
As to `NN(CC(=O)O)CC(=O)O`, the activity, negative = inhibition was 1.78% [at 11.4 µM] (inactive).
With `CC(C)CO/N=C1/[C@H]2O[C@@H]2[C@@H](O)[C@H]2[C@H]1CCn1c(=O)n(-c3ccccc3)c(=O)n12`, the activity, negative = inhibition was -6.37% [at 11.4 µM] (inactive).
Take `CCOC(=O)c1cn(-c2nc(-c3ccc(Cl)cc3)cs2)c2c(F)c(N3CC(C)OC(C)C3)c(F)cc2c1=O` (stereo not drawn): the “activity, negative = inhibition” value is -9.86% (inactive).
For the compound `O=C(CSc1ccc(Cl)cc1)Nc1cccc(NC(=O)c2ccco2)c1`, the AC50 was 2 µM (active).
Regarding `CCOC(=O)CCCc1c[nH]c2ccccc12`, the AC50 was 2.51 µM (active).
Take `N#C/C(=C/N1CCOCC1)c1ccccc1`: the AC50 is 0.891 µM (active).
Same read-out and setting: the result for `CN(C)c1ccc(N=Nc2cccc3ccoc23)cc1` reads 0.251 µM (active); that for `Cc1cnc(CNc2ncnc3ccc(-c4cccc(C#N)c4)cc23)cn1`, 0.398 µM (active); that for `COc1cccc2[nH]c3c(N4CC(C)CC(C)C4)ncnc3c12` (stereo not drawn), 2 µM (active).
As to `CCN(CC)CCNC(=O)Cn1nc(-c2ccc(C)cc2)ccc1=O`, the “activity, negative = inhibition” value was -5.38% (inactive).
Regarding `COCC(=O)N1CCC2(CCN(Cc3ccncc3)CC2)CC1`, the AC50 is 10 µM (active).
For `c1ccc(-c2c3ccccc3nc3[nH]c4ccccc4c23)cc1`, the AC50 is 0.501 µM (active).
In the case of `FC(F)(F)c1cccc(-c2nc3nc(Cl)c(Cl)nc3[nH]2)c1`, the AC50 is 0.398 µM (active).
In the case of `C[C@H](O/N=C1/[C@H]2O[C@@H]2[C@@H](O)[C@H]2[C@H]1CCn1c(=O)n(-c3ccccc3)c(=O)n12)c1cn([C@H]2COC[C@H]2O)nn1`, the activity, negative = inhibition was 4.91% [at 11.4 µM] (inactive).
For the compound `O=C(c1cnccn1)N1CCC2(CCCN(c3ncccn3)C2)CC1`, the “activity, negative = inhibition” value was -20.1% (inactive).
On to `O=C(COC(=O)c1cccnc1)c1ccc(Cl)c(Cl)c1`, for which the AC50 was 0.891 µM (active).
Consider `COc1ccc(/C=N/n2cnc3c([nH]c4ccc(Br)cc43)c2=O)cc1CN1CCOCC1`, for which the AC50 is 12.6 µM (active).
On to `O=c1c2c(nc3c(-c4ccccc4)c[nH]n13)CCC2`, for which the AC50 is 5.62 µM (active).
Consider `N[C@H](CCC(=O)NCC(=O)O)C(=O)O`, for which the “activity, negative = inhibition” value is -17.4% (inactive).
`O=C1c2ccccc2C(=O)N1Cc1cc(-c2ccccc2Cl)no1`: the AC50 is 0.794 µM (active).
Regarding `Cc1cnc(CNc2cc(-c3ccccc3Cl)ncn2)cn1`, the AC50 was 15.8 µM (active).
On to `COc1ccc(C(=O)N2CCC3(CCCN(Cc4cc(C(F)(F)F)cc(C(F)(F)F)c4)C3)CC2)cc1`, for which the “activity, negative = inhibition” value was 11.6% (inactive).
On to `O=C(COc1ccc(Cl)cc1)N(Cc1ccccc1)c1ccccn1`, for which the AC50 was 2.24 µM (active).
For the compound `O=C(Cc1ccc(Br)cc1)OCC(=O)c1ccc2c(c1)OCCO2`, the AC50 is 12.6 µM (active).
`COc1ccccc1NC(=O)CN1CCN(C2c3ccccc3-c3ccccc32)CC1`: the AC50 was 15.8 µM (active).
With `COc1ccccc1CNc1ncncc1-c1ccoc1`, the AC50 is 1.26 µM (active).
With `N#C[C@H]1CN[C@H](N)N[C@@H]1N`, the activity, negative = inhibition is -11.6% [at 2.29 µM] (inactive).
The same measure, in the same setting: the result for `O=C(O)c1cc(C(=O)O)nc(C(=O)O)c1` reads -9.81% [at 11.4 µM] (inactive); that for `COc1ccc(/C=C/C(=O)NCc2cn(C)nc2C)cc1COc1ccc(Br)cc1`, -26.8% (inactive).
Regarding `CC1CC(C)CN(C(=O)CSc2nnc(CSc3ncccn3)n2C)C1` (stereo not drawn), the “activity, negative = inhibition” value was -0.204% (inactive).
Regarding `CSc1cc2c(cc1C(F)(F)F)N(C(=O)Nc1cccnc1)CC2`, the AC50 was 0.000794 µM (active).
In the case of `C[C@H](CO)NC(=O)[C@H]1C[C@@H]1[C@H](NP(=O)(c1ccccc1)c1ccccc1)c1ccccc1`, the “activity, negative = inhibition” value is -7.78% (inactive).
For `O=C(O)CC(O)C(=O)O` (stereo not drawn), the “activity, negative = inhibition” value is -6.27% (inactive).
In the case of `CC1CCCC(C)N1C(=O)C1CC(c2ccc(F)cc2)=NO1` (stereo not drawn), the “activity, negative = inhibition” value is -45.5% (inactive).
Turning to `O=C(COc1ccc(/C=N/NC(=O)c2ccccc2)cc1)Nc1ccc([N+](=O)[O-])cc1`, the “activity, negative = inhibition” value was -1.47% (inactive).
As to `Nc1ccc(N2CCN(C(=O)c3ccco3)CC2)cc1`, the “activity, negative = inhibition” value was 16.2% (inactive).
`c1ccc2c(NC3CCNCC3)nc(-c3ccoc3)nc2c1`: the AC50 was 15.8 µM (active).
`CCC1CC2CC(NC(C)=O)C1C2` (stereo not drawn): the “activity, negative = inhibition” value was -1.77% (inactive).
For `O=c1oc2ccccc2cc1-c1csc(NN=C2CCCCC2)n1`, the half-maximal activity concentration (AC50) is 0.891 µM (active).
Take `O=[N+]([O-])c1ccc(N/N=C\c2cccn2-c2ccccc2)nc1`: the AC50 was 3.55 µM (active).
Regarding `CCOCCCN1C(=O)CN(C2CCCCCC2)C(=O)C1c1ccc(OC)cc1` (stereo not drawn), the “activity, negative = inhibition” value was -10.7% (inactive).
With `COC(=O)N1CCC2(CC1)CN(c1ccncc1)C2`, the “activity, negative = inhibition” value is -19.9% (inactive).
Consider `CC(=O)c1cc(NC(=O)c2cccc(C(F)(F)F)c2)c(=O)oc1/C=C/N(C)C`, for which the “activity, negative = inhibition” value is 3.96% (inactive).
For the compound `COc1ccc(NC(=O)COC(=O)c2c3c(nc4ccccc24)CCCC3)cc1`, the AC50 is 7.08 µM (active).
As for `O=C(c1cnccn1)N1CCC[C@@]2(CCN(Cc3nccs3)C2)C1`, the “activity, negative = inhibition” value is 1.25% (inactive).
Turning to `Cc1nc(N=Nc2cc(S(=O)(=O)O)ccc2S(=O)(=O)O)c(COP(=O)(O)O)c(C=O)c1O`, the “activity, negative = inhibition” value was -11.6% (inactive).
In the case of `Cn1cccc1C(=O)N1CCC[C@@]2(CCN(Cc3nccs3)C2)C1`, the “activity, negative = inhibition” value is -7.87% (inactive).
For the compound `COC(=O)c1nn(-c2ccccc2)c(=O)cc1Oc1ccccc1`, the AC50 was 20 µM (active).
Take `O=C(c1ccncc1)N1CCC2(CC1)CN(Cc1cc(C(F)(F)F)cc(C(F)(F)F)c1)C2`: the “activity, negative = inhibition” value is 3.54% (inactive).
On to `O=C(O)c1ccccc1C1c2ccccc2Oc2ccccc21`, for which the activity, negative = inhibition is -20.4% [at 2.29 µM] (inactive).
`C=CCN1C(=NC(=O)CC)SC2CS(=O)(=O)CC21` (stereo not drawn): the “activity, negative = inhibition” value is -14% (inactive).
Take `COc1cc(-c2ccc(N=Nc3ccc4c(S(=O)(=O)O)cc(S(=O)(=O)O)c(N)c4c3O)c(OC)c2)ccc1N=Nc1ccc2c(S(=O)(=O)O)cc(S(=O)(=O)O)c(N)c2c1O`: the AC50 was 12.6 µM (active).
Still for that read-out and setting: the result for `OCCN(Cc1ccccc1)Cc1cccc(Cl)c1Cl` reads 5.62 µM (active).
`O=C(c1ccncc1)N1CCC2(CCCN(Cc3ccccc3)C2)CC1`: the “activity, negative = inhibition” value is -3.49% (inactive).
Turning to `O=C(N/N=C1/C[C@@H](O)[C@@H](O)[C@@H]2[C@@H]3C(=O)N(Cc4ccccc4)C(=O)[C@H]3CC[C@@H]12)OCc1ccccc1`, the activity, negative = inhibition was -5.8% [at 11.4 µM] (inactive).
Regarding `CCCCNC(=O)CSc1nc2ccccc2c(=O)n1CCNC(C)=O`, the “activity, negative = inhibition” value was -6.64% (inactive).
Take `CN1CCN(c2ccnc(-c3cccc(NS(C)(=O)=O)c3)n2)CC1`: the AC50 is 12.6 µM (active).
Consider `Cn1cnc2c(NC3CCCC3)ncnc21`, for which the AC50 was 12.6 µM (active).
In the case of `Cc1nc2ccccn2c1C(=O)N/N=C/c1ccccc1[N+](=O)[O-]`, the AC50 is 15.8 µM (active).
